Our source for the outcome values is PubChem BioAssay AID1650 (Southern Research Specialized Biocontainment Screening …, 2009).

Potency and affinity values are given separately. Calls of active or inactive are those of the source. Entries that show only a call come without a potency. How the calls were made is not given here.

This experiment in a line: host cell cytotoxicity of antiviral hits, dose response, cytotoxicity control for West Nile virus antiviral project, secondary assay (AID 1650). The settings on record: Mammalian host cell viability, cytotoxicity counter-screen; series mostly up to 10 µM.
As for `CN1/C(=C\C(=S)NC(=O)c2cccc(Br)c2)C(C)(C)c2ccccc21`, the outcome was inactive. For `COc1ccc(OCC(O)Cn2c(=N)n(Cc3ccccc3)c3ccccc32)cc1` (stereo not given), the compound was classed as inactive.

Take `Cn1cc(CN2CCCC(C(=O)Nc3ccc(-c4cccc(F)c4)cc3)C2)cn1` (stereo not given): the call was inactive. Turning to `Cc1ccc(/C=C2/Sc3ccc(C(=O)N4CCN(C)CC4)cc3NC2=O)cc1`, the outcome was inactive. For the compound `c1ccc(-c2ccc(-c3[nH]ncc3CN3CCC(N4CCSCC4)CC3)cc2)cc1`, the call was inactive. In the case of `CCOc1ccc(-c2cc(C(=O)NCCCN3CCCC3)c3ccccc3n2)cc1` it was “inactive”; in that of `COc1ccc(Nc2nc3ccccc3nc2C)cc1`, “inactive”; in that of `CCCCCn1c(N2CCC(Cc3ccccc3)CC2)nc2c1c(=O)[nH]c(=O)n2C`, “inactive”. Turning to `COc1ccc([C@@H]2[C@@H]3C(=O)N(C(C)(C)C)C(=O)[C@@H]3[C@]3(Cc4ccccc4)C(=O)N(c4ccc(Br)cc4)C(=O)N23)cc1`, the call was inactive.

Turning to `CN(C)CCCN1c2ccc([N+](=O)[O-])cc2CCc2cc([N+](=O)[O-])ccc21`, the call was inactive. In the case of `CCN(CC)S(=O)(=O)c1cc(C(=O)Nc2cc(Cl)ccc2N2CCN(C)CC2)ccc1Cl` it was “inactive”. As to `COC1(OC)C=CC(=O)C=C1NC(=O)c1ccccc1OC(C)=O`, the compound was called inactive. `Cc1onc(-c2ccccc2Cl)c1C(=O)O/N=C(\N)c1ccc([N+](=O)[O-])o1`: the compound was classed as inactive. Regarding `Cc1cccc(/C=C2/Sc3ccc(C(=O)NCCCN4CCOCC4)cc3NC2=O)c1`, the outcome was inactive.

As for `CCCC1(c2ccccc2)NC(=O)N(CC(=O)Nc2sc(-c3ccccc3)cc2C(=O)OCC)C1=O` (stereo not given), the compound was classed as inactive.
